Unmarked numbers belong to inactive results.
Test system: Vero E6 infected with SARS-CoV-2
Experiment: inhibition of SARS-CoV-2 cytopathic effect; higher = more antiviral protection, active = above 15
Details: 48 h

Compound | inhibition of SARS-CoV-2 cytopathic effect (1 nM) [%] | inhibition of SARS-CoV-2 cytopathic effect (8.33 nM) [%] | inhibition of SARS-CoV-2 cytopathic effect (100 nM) [%] | inhibition of SARS-CoV-2 cytopathic effect (833.33 nM) [%] | inhibition of SARS-CoV-2 cytopathic effect (10000 nM)
NCCCCCNCC12CC3CC(CC(C3)C1)C2 | 2.39 | 1.74 | 0.57 | 2.97 | -1.44%
CC[C@H]1OC(=O)[C@H](C)C(=O)[C@H](C)[C@@H](O[C@@H]2O[C@H](C)C[C@H](N(C)C)[C@H]2O)[C@](C)(OC)C[C@@H](C)C(=O)[C@H](C)[C@H]2N(CCCCn3cnc(-c4cccnc4)c3)C(=O)O[C@]12C [telithromycin] | -2.13 | -0.46 | -1.7 | 0.65 | -0.07%
O=C(Nc1cc(Oc2cc(F)c(NC(=O)C3(C(=O)Nc4ccc(F)cc4)CC3)cc2F)ccn1)C1CC1 [altiratinib] | -1 | 2.23 | 3.44 | -1.62 | 1.09%
C[C@]1(Cn2ccnn2)[C@H](C(=O)O)N2C(=O)C[C@H]2S1(=O)=O [tazobactam] | 0.92 | -1.48 | 2.92 | 0.65 | 2.47%
CN1C(=O)C(F)=C[C@]2(C)[C@H]3CC[C@]4(C)[C@@H](C(=O)NCc5nc6cccnc6[nH]5)CC[C@H]4[C@@H]3CC[C@@H]12 | 0.34 | -0.43 | -0.05 | 2.35 | 1.08%
CN(C)C(=O)c1ccc(S(=O)(=O)c2ccc(NC(=O)[C@@](C)(O)C(F)(F)F)c(Cl)c2)cc1 | -0.45 | 0.49 | 0.27 | 0.59 | -3.54%
O=C1c2ccccc2C(=O)C1c1ccccc1 [phenindione] | -1.88 | -1.11 | -1.06 | -1.97 | -3.42%
CC1=C(/C=C/C(=C/C=C/C(C)=C/C(=O)O)c2ccc(C)cc2)C(C)(C)CCC1 | 0.94 | 2.92 | 1 | 1.71 | 6.23%
Oc1ccc(Cl)c2c1CCC2 [chlorindanol] | 1.21 | -1.76 | -1.84 | -1.95 | 4.12%
C=CCN1CC[C@]23c4c5ccc(O)c4O[C@H]2C(=O)CC[C@@]3(O)[C@H]1C5 | -1.98 | 1.85 | 1.15 | 3.34 | 0.28%
CN[C@@H]1[C@@H](O[C@H]2O[C@H](CO)[C@@H](N)[C@H](O)[C@H]2O)O[C@H]2C[C@@H](N)[C@@H](O[C@H]3[C@H](O)[C@@H](O)[C@H](N)C[C@@H]3N)O[C@@H]2[C@@H]1O [apramycin] | -4.27 | -2.53 | -2.38 | 0.37 | 0.71%
O=C(O)CCCO | 1.65 | 2.68 | 2.71 | 1.83 | 1.79%
CN1CCC(=C2c3ccccc3CCc3sccc32)CC1 [pizotifen] | 2.55 | -0.27 | 0.72 | 1.5 | -3.38%
CCN(CC)CCOc1ccc(/C(=C(\Cl)c2ccccc2)c2ccccc2)cc1 [clomifene] | 0.1 | 1.97 | 2.27 | 3.88 | 21.1% (active)
C/C=C1\[C@H]2C=C(C)C[C@]1(N)c1ccc(=O)[nH]c1C2 [(-)-Huperzine A] | 0.37 | 2.1 | 0.96 | -0.65 | -0.5%
OC[C@H]1O[C@@H](O[C@@H]2[C@@H](CO)OC(O)(CO)[C@H]2O)[C@H](O)[C@@H](O)[C@H]1O (mixture of isomers) [lactulose] | 1.11 | 0.23 | -0.45 | -1.79 | 1.61%
OC[C@H]1O[C@@H](OCCc2ccc(O)cc2)[C@H](O)[C@@H](O)[C@@H]1O [salidroside] | -0.77 | 0.23 | -0.6 | 0.45 | -0.54%
O=C(O)CCCCC(=O)O [adipic-acid] | -3.52 | -3 | -0.01 | -2.5 | -1.83%
CNC(=N)NCCC[C@H](N)C(=O)O [targinine] | -1.27 | 4.65 | 8.19 | 0.16 | 3.97%

Compound | inhibition of SARS-CoV-2 cytopathic effect (1 nM) [%] | inhibition of SARS-CoV-2 cytopathic effect (8.33 nM) [%] | inhibition of SARS-CoV-2 cytopathic effect (100 nM) [%] | inhibition of SARS-CoV-2 cytopathic effect (833.33 nM) [%] | inhibition of SARS-CoV-2 cytopathic effect (10000 nM)
CNC1CCCN(c2c(F)cc3c(=O)c(C(=O)O)cn(C4CC4)c3c2OC)C1 (stereo not given) [balofloxacin] | -2.96 | 0.66 | 1.91 | 1.72 | 2.43%
Oc1cccc(O)c1 [resorcinol] | -6.66 | -5.24 | -4.73 | -2.6 | -2.66%
C[C@@H]1C/C=C/C=C/C=C/C=C/[C@H](O[C@@H]2O[C@H](C)[C@@H](O)[C@H](N)[C@@H]2O)C[C@@H]2O[C@](O)(C[C@@H](O)C[C@H]3O[C@@H]3/C=C/C(=O)O1)C[C@H](O)[C@H]2C(=O)O [natamycin] | 2.57 | -0.49 | -2.28 | -6.12 | -4.75%
CSc1ccccc1Nc1nc(N2CCNCC2)nc2c(NCC3CC3)ncnc12 | 1.44 | 1.6 | 1.17 | 0.92 | -33.2%
NS(=O)(=O)c1cc2c(cc1Cl)N=C(CSCc1ccccc1)NS2(=O)=O [benzthiazide] | 3.18 | 0.15 | 0.52 | 2.56 | -0.2%
COc1cc2nccc(Oc3ccc(NC(=O)Nc4ccc(F)cc4F)c(F)c3)c2cc1OC | -0.54 | 1.76 | 4.46 | 4.37 | 5.75%
CC(C)NC(=N)NC(=N)Nc1ccc(Cl)cc1 [proguanil] | -0.7 | 0.28 | -0.95 | -1.01 | -5.67%
Cn1c(=O)c2c(ncn2CCOC(=O)C(C)(C)Oc2ccc(Cl)cc2)n(C)c1=O [etofylline-clofibrate] | 4.94 | 3.79 | 1.68 | 2.56 | -0.53%
C[C@]12C/C(=C/O)C(=O)C[C@@H]1CC[C@@H]1[C@@H]2CC[C@@]2(C)[C@H]1CC[C@]2(C)O [Oxymetholone] | 0.88 | 0.02 | 1.73 | 0.45 | 1.57%
NCC(=O)O | 1.39 | -0.35 | 1.12 | -1.32 | 0.49%
c1ccc(-c2ccc(C(c3ccccc3)n3ccnc3)cc2)cc1 (stereo not given) [bifonazole] | 3.05 | 3.28 | 4.39 | -11.6 | 15.4% (active)
CCN(Cc1ccncc1)C(=O)C(CO)c1ccccc1 (stereo not given) [tropicamide] | 2.76 | 4.91 | 3.33 | 3.81 | -2.47%
CN(C)c1ccc2c(c1)Sc1cc(N(C)C)ccc1N2 [leucomethylene-blue] | 2.22 | 0.11 | 0.26 | 0.69 | -7.13%
Cc1cc(-c2ncc(CC(=O)Nc3ccc(-c4cnccn4)cn3)cc2C)ccn1 | -0.34 | -0.01 | -1.16 | 1.44 | 2.89%
COCCOCCOc1ccc(C2=N[C@@](C)(C(=O)O)CS2)c(O)c1 | -1.16 | 1.76 | 1.19 | 1.75 | 2.16%
O=C(Nc1ccccc1F)N[C@H]1N=C(c2ccccc2)c2ccccc2NC1=O | 0.66 | 0.41 | -0.15 | -1.67 | -0.49%
CC(C)c1nc(CN(C)C(=O)N[C@H](C(=O)N[C@@H](Cc2ccccc2)C[C@H](O)[C@H](Cc2ccccc2)NC(=O)OCc2cncs2)C(C)C)cs1 [Ritonavir] | 0.39 | 1.47 | 0.46 | 1.28 | -1.6%
C[C@]12CCC(=O)C(O)=C1CC[C@@H]1[C@@H]2CC[C@]2(C)C(=O)CC[C@@H]12 [formestane] | -6.07 | -1.52 | 4.22 | 6.78 | -1.65%
CNC[C@H](O)c1ccc(O)c(O)c1 [epinephrine] | 3.04 | 3.04 | -1.01 | 0.24 | -0.94%

— the supplement of paper PMC13380429
